Screening data deposited in PubChem BioAssay by National Center for Advancing Translational Sciences (NCATS).
Cruzain inh noDet: qHTS Assay for Promiscuous and Specific Inhibitors of Cruzain (without detergent). Cruzipain (Trypanosoma cruzi), P25779. purified cruzain, Z-FR-AMC fluorescence, no detergent. Potency, µM, actives largely listed as inhibitors. 200,000 tested, 2.3% active; note: nearly all actives have a fitted effect of over 40% in size
Target sequence (P25779 123-467 limits assumed): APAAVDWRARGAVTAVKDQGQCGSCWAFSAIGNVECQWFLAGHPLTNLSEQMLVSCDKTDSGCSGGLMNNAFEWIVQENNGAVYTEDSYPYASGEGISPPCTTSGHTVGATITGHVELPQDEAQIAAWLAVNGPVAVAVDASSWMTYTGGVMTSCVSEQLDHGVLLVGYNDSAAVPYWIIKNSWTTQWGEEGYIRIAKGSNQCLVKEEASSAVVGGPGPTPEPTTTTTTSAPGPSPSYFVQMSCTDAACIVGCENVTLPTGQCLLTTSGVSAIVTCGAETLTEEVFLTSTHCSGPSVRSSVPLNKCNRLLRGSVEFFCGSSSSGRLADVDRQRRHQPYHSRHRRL
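Purified cruzain at 1.5 nM, pre-incubated 15 min with compound at room temperature in 100 mM sodium acetate pH 5.5, 5 mM DTT, 0.00005% Triton X-100. Reaction started with 2 uM Z-FR-AMC; AMC fluorescence increase over 60 s gives rate.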
Cruzain inh Det: qHTS Assay for Promiscuous and Specific Inhibitors of Cruzain (with detergent); purified cruzain, Z-FR-AMC fluorescence, 0.01% Triton; 200,000 tested, 0.43% active; Cruzipain (Trypanosoma cruzi), P25779; Potency, µM, most hits filed as inhibitors; note: nearly all actives have a fitted effect of over 40% in size
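Compounds were screened in titration against cruzain (1.5 nM) with 0.01% Triton X-100 to counter colloidal aggregation. Activity was the AMC fluorescence increase over 60 s after adding 2 uM Z-FR-AMC at pH 5.5.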
Numbers stand for hits; - = inactive; ? = inconclusive. Only some compounds are listed: those with a hit (about 2.5% of all), similar ones and a draw of the others. Calls come from the whole dose curve; as a rule, active = well fitted curve in the direction sought with a large enough effect; inconclusive = small, poorly fitted or top-dose-only effect, or another doubt; inactive = no such curve, though single readings can be large; an effect the other way counts as inactive or inconclusive.

SMILES	Cruzain inh noDet	Cruzain inh Det
CC(=O)c1ccc(C(=O)N(Cc2cccnc2)c2nc3c(C)c(C)ccc3s2)cc1	?	-
c1ncc(-c2ccc3c(c2)OCO3)c(NCCc2cnc[nH]2)n1	-	-
O=C1OCCN1C(=O)[C@H]1[C@H](c2ccc(F)cc2)C(c2cccc(Cl)c2)=NN1c1ccc(Br)cc1	15.8µM	-
O=C1CC(c2nc3ccccc3n2Cc2c(F)cccc2Cl)CN1c1cccc(C(F)(F)F)c1 (stereo not drawn)	-	-
Cc1c(-c2nsc(NC(=O)c3ccccc3)n2)nnn1-c1ccc(C(F)(F)F)c(Cl)c1	20µM	-
CC(=O)Nc1cccc(NC(=O)c2ccc([N+](=O)[O-])cc2Cl)c1	-	-
CCOc1ccc(CN2C(=O)c3ccccc3Sc3ccc(C(=O)O)cc32)cc1	?	-
Cc1ccc(S(=O)(=O)Oc2ccccc2/C=N/NC(=O)c2nn(C)cc2[N+](=O)[O-])cc1	-	-
O=C(Nc1cccc(-c2nc3ccccc3o2)c1)c1ccc(-c2ccc(Br)cc2)o1	?	-
Cc1ccc(C(=O)NCC(=O)OCC(=O)c2ccc(C)c([N+](=O)[O-])c2)cc1	12.6µM	15.8µM
COc1ccc(Oc2ncc3nc(-c4ccccc4)c(=O)n(Cc4cccs4)c3n2)cc1	25µM	-
CCOc1ccc(CCNC(=O)CCc2c(C)nc3c(-c4ccccc4)c(C)nn3c2C)cc1OCC	-	-
C=Cc1ccc(CN2C(=O)N(c3cccc(Cl)c3)S(=O)(=O)c3ccccc32)cc1	?	-
COCCn1c(=O)c(CCc2ccccc2)nc2cnc(Nc3cccc(OC)c3)nc21	-	-
O=C(NCc1ccco1)c1sc2ccccc2c1Cl	25µM	?
COC(=O)CS	-	-
O=C(NCCC1=CCCCC1)c1ccc2c(c1)N(Cc1ccc(Cl)cc1)C(=O)c1ccccc1S2(=O)=O	32µM	-
O=C(Cn1nnc2c(sc3nc4c(c(-c5ccccc5)c32)CCC4)c1=O)c1ccccc1	25µM	-
Cc1cccc(C)c1OCc1nnc(NC(=O)CSc2ccc(Cl)cc2)s1	25µM	-
Cc1ccc(-c2nnn(CC(=O)N(Cc3cccs3)C(C(=O)NC3CCCC3)c3ccco3)n2)o1 (stereo not drawn)	-	-
O=C(NCc1ccc(F)cc1)c1cc2cccc3c2n1CCS3	-	-
Cc1ccc([N+](=O)[O-])cc1S(=O)(=O)N(C(=O)c1ccncc1)c1ccc2oc3c(c2c1)CCCC3	13µM	-
CCOc1ccc(C(=O)Nc2cccc(NC(=O)c3ccc(C(C)(C)C)cc3)c2)cc1Br	7.9µM	-
COC(=O)C1(CC(C)C)C=C2C(=C(C(C)C)C(=O)C2C)CN1 (stereo not drawn)	-	-
CC1CCc2c(sc(NC(=O)CSc3ncnc4c3cnn4-c3ccccc3Cl)c2C#N)C1 (stereo not drawn)	10µM	-
SMILES	Cruzain inh noDet	Cruzain inh Det
CCN(c1ccccc1)S(=O)(=O)c1cc(Br)cc2c1N(C(=O)C1CC1)CC2	-	-
O=C(N/N=C/c1cn(-c2ccccc2)nc1-c1cc2ccccc2o1)c1ccncc1	-	-
COCCCn1c(=N)c(C(=O)NCC2CCCO2)cc2c(=O)n3cccc(C)c3nc21 (stereo not drawn)	?	25.1µM
COc1ccc(C2Nc3ccccc3C(=O)N2Cc2ccco2)cc1COc1ccccc1F (stereo not drawn)	25µM	-
O=C(CNC(=O)c1cccc(F)c1)OCC(=O)N1CCCc2ccccc21	10µM	11µM
CCOc1cccc2cc(-c3nc(-c4ccccc4C)no3)c(=O)oc12	-	-
O=S(=O)(Nc1ccc(F)cc1F)c1ccc(-n2cccn2)cc1	-	-
O=C(NCc1ccco1)c1ccc(Cn2c(=O)c3ccccc3n(Cc3cccc(Cl)c3)c2=O)cc1	?	-
COc1ccc(NC(=O)c2ccc3ccccc3n2)cc1S(=O)(=O)Nc1ccccc1Cl	12.6µM	-
COc1ccc(OC)c(N=c2ssnc2Cl)c1	?	-
O=[N+]([O-])c1cccc(/C=N\N2CCN(c3ccc(Cl)cc3)CC2)c1	25µM	-
C=CCNC(=O)c1ccc2nc(-c3ccccc3)c(-c3ccccc3)nc2c1	-	-
COc1ccccc1NC(=O)C1=C(C)Nc2nc(-c3ccc(N(C)C)cc3)nn2C1c1ccncc1 (stereo not drawn)	?	-
Cc1ncc(CSC(=N)N)n1Cc1ccccc1	-	-
COCCCn1c(=N)c(C(=O)NCC2CCCO2)cc2c(=O)n3ccccc3nc21 (stereo not drawn)	?	28.2µM
Cc1noc(C)c1S(=O)(=O)NCCc1csc2nc(-c3ccc(F)cc3)nn12	-	-
Cc1nc(N)sc1-c1csc(Nc2ccc(Cl)cn2)n1	16µM	28µM
COc1ccc(OC)c(C(C)NC(=O)Cn2c(=O)cc(C)c3c(C)nn(-c4ccc(C)cc4)c32)c1 (stereo not drawn)	-	-
Brc1cccc(-c2nnc(CN3CCN(c4ccccn4)CC3)o2)c1	-	-
COc1cc(-c2cc(OC)c3c(C)oc(C)c3c(=O)c2)ccc1OC(=O)c1ccccc1Cl	-	-
CCCOc1ccc(C(=O)NCC(c2ccc(OC)cc2)N2CCCCC2)cc1 (stereo not drawn)	-	-
